In PubChem BioAssay AID1117319 (Southern Research Institute, 2015):
“And” between values parts separate entries of the source, which are not always exact repeats. Equal entries are not always repeated. Among all 260,000 compounds or so, about 1,500 (0.58%) were called active. Inconclusive results (about 5%) are left out.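 How the source made its calls: active means inhibition above a set limit at one or more doses, reproduced on every date tested; inconclusive means results disagree between test dates, or hit never tested in dose response; inactive means the rest.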 These entries were drawn from the full list. Entries with a potency or affinity are not part of this list.

target: Virion infectivity factor (Human immunodeficiency virus type 1 group M subtype B (isolate BH10)) + Virion infectivity factor (Human immunodeficiency virus type 1 group M subtype B (isolate BRU/LAI)) + Virion infectivity factor (Human immunodeficiency virus type 1 group M subtype B (isolate PCV12)) + Virion infectivity factor (Human immunodeficiency virus type 1 group M subtype B (isolate HXB2)) + DNA dC->dU-editing enzyme APOBEC-3G (Homo sapiens) (UniProt P69720+P69721+P69722+P69723+Q9HC16); experiment: inhibitors of Vif binding to APOBEC3G peptide, primary screen, biochemical, TR-FRET, GST-Vif 1-94, biotin-A3G peptide, dose response retest (AID 1117319); settings: stronger effect = higher value;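 further: Vif residues 1-94 fused to GST binding biotinylated APOBEC3G peptide 110-148; 0% = full assay without inhibitor and 100% = GST in place of GST-Vif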

inhibition, inactive:
CC1CCCCC1NC(=O)Cn1nnc2ccccc2c1=O (stereo not drawn) -5.45%
CCCN(C(=O)COc1ccc(C(C)=O)cc1OC)C1CCS(=O)(=O)C1 (stereo not drawn) -0.07%
CC(C)OCCCNCc1cccs1 -0.18%
C=CCSC1=N/C(=C\c2ccc(C(=O)O)cc2)C(=O)S1 -15.6%
C=CCSC1=N/C(=C\c2ccsc2)C(=O)S1 2.35%
CCCSC1=N/C(=C\c2ccc3c(c2)OCO3)C(=O)S1 27%
CCCSC1=N/C(=C\c2ccsc2)C(=O)S1 0.21%
CCSC1=N/C(=C\c2ccc(-c3ccccc3[N+](=O)[O-])o2)C(=O)S1 13.5%
CCOc1c(OC(C)=O)ccc(/C=C2\N=C(SCC)SC2=O)c1[N+](=O)[O-] 9.49%
COc1ccccc1NC(=O)NCCN1C(=O)C2C3C=CC(C3)C2C1=O (stereo not drawn) 4.08%
CCOC(=O)c1c(-c2ccc(Cl)cc2)cn2ccccc12 13.8%
COc1ccc(OC)c(NC(=O)c2ccccc2N(Cc2ccccc2)S(C)(=O)=O)c1 7.69%
CC(OC(=O)c1ccc(Cl)nc1)C(=O)NC1(C#N)CCCCC1 (stereo not drawn) 2.48%
COc1cccc(C(=O)NCC(c2ccc3c(c2)OCO3)N2CCN(c3ccc(F)cc3)CC2)c1 (stereo not drawn) -2.23%
CC(=O)N1CCOc2ccc(S(=O)(=O)NCCc3cccc(C)c3)cc21 2.22%
Cc1ccc2cc(CN(CCN3CCOCC3)Cc3nnnn3Cc3ccco3)c(=O)[nH]c2c1C 11.1%
Cc1ccc2cc(CN(Cc3ccc4c(c3)OCO4)Cc3nnnn3Cc3ccco3)c(=O)[nH]c2c1C -12.9% and 10.6%
COC(=O)c1ccc(Cn2nc(C)c(Cl)c2C)o1 3.48%
Clc1cccc(CON/C=N/c2ncnc3sccc23)c1 -6.38%
CC(=O)Nc1ccccc1OCC(=O)NCCC1=CCCCC1 -8.53%
CCN(CC)c1ccc2cc(C=O)c(=O)oc2c1 24.5%
CCN(CC)c1ccc2c(C)c(Cl)c(=O)oc2c1 -11.9%
CC(C)N=C1SCC(C)(/C=N/O)S1 (stereo not drawn) 5.98%
O=C1[C@@H]2C(Cc3ccc(O)cc3)NC3(C(=O)Nc4ccc(F)cc43)[C@@H]2C(=O)N1c1ccccc1 (stereo partly drawn) -9.27%
O=C1[C@@H]2[C@H](Cc3ccc(O)cc3)N[C@]3(C(=O)Nc4ccccc43)[C@@H]2C(=O)N1c1ccc(F)cc1 3.97%
CCN=C1SC(CC(N)=O)C(=O)N1CC (stereo not drawn) 9.83%
Cc1nc(N2CCN(C(=O)c3ccco3)CC2)nc2c1C(=O)CC(C)C2 (stereo not drawn) -2.42%
COc1ccc(Cl)cc1NC(=O)c1cnccn1 3.9%
Cc1nc(N)c(C#N)c(-c2ccc3c(c2)OCO3)c1C -4.59%
Cc1c(C)n(C(=O)CSc2ncn[nH]2)c2ccccc12 -2.61%
Cc1[nH]c2ccccc2c1C(=O)CSc1nc2ccccc2[nH]1 30.3%
CC(=O)c1ccc(NC(=O)c2cnn3ccccc23)cc1 1.77%
CSc1cccc(NC(=O)c2cnn3ccccc23)c1 1.6%
COc1ccc(N2CCN(C(=O)CSc3ncn[nH]3)CC2)cc1 7.54%
COc1ccc(-n2nnnc2/C=C/Nc2cc(C(F)(F)F)ccc2OC)cc1 -7.87%
C=C(C1=CCN(S(=O)C(C)(C)C)[C@H]1CCO)c1ccccc1 (stereo partly drawn) -5.4%
Cc1nc2cc(-c3ccccc3)nn2c(C)c1CCC(=O)N1CCN(c2ccccc2)CC1 -3.02%
Cc1nc2nc(C)c(CCC(=O)N3CCN(c4ccccn4)CC3)c(C)n2n1 8.31%
Cc1ccc(/C=N/n2cnc3sc4c(c3c2=O)CCCC4)o1 8.22%
CC(C)N(C(=S)Nc1cccnc1)c1ccccc1 4.04%
CCN(C(=S)Nc1cccnc1)c1ccccc1 -9.76%
O=[N+]([O-])c1ccccc1N/N=C/c1ccc2c(c1)OCO2 26.8%
Cc1c(-c2ccccc2)nc2ccccc2c1C(=O)NCc1cccs1 10.6%
COc1cc(NC(=O)c2cnn3c(C)cc(C)nc23)c(OC)cc1Cl 0.24%
Cc1ccc(NC(=O)c2cc3nc(C)cc(C)n3n2)cc1 3.27%
COc1cc(C2c3c([nH]c(=O)[nH]c3=O)Nc3ccc4ccccc4c32)cc(OC)c1OC (stereo not drawn) 1.71%
CCC(=O)N(c1nnc(SCC(=O)Nc2sccc2C(N)=O)s1)C1CC1 4.16%
O=C(OC1CCCCC1)c1ccc(NC(=O)C2CCCCC2)cc1 2.8%
O=C(O)CCC(=O)Nc1ccc(C(=O)OC2CCCCC2)cc1 9.06%
CCN(CC)C(=O)c1ccc(-c2ccccc2)cc1 3.81%
Fc1ccc2c(c1)C1C=CCC1C(c1cc3c(cc1Br)OCO3)N2 (stereo not drawn) 1.91%
O=C1CN(C(=O)c2c(F)cccc2F)C(c2ccccc2)c2cc(Br)ccc2N1 (stereo not drawn) -0.06%
CCOC(=O)c1ccc2c(c1)C(=O)N(C1CCCCC1)C2=O 6.81%
CCOC(=O)c1ccc2nc(C)c3c(c2c1)OC(C)C3 (stereo not drawn) -3.24%
CCN(CC)C(=O)c1ccc(C)c(Br)c1 -4.6%
CN1CC(=O)N(CC(=O)Nc2ccc(N3CCOCC3)cc2)C1=O -19.5%
O=C1OC(Cc2ccccc2)(c2ccccc2)c2ccccc21 (stereo not drawn) 3.92%
CN(C(=O)Cn1nnc(-c2cccnc2)n1)C1CCCCC1 8.32%
CCOP(=O)(OCC)C(NC(=O)Nc1ccc(C)c(Cl)c1)c1ccccc1 (stereo not drawn) 1.69%
COc1cc(/C=N/N=C(\N)c2nonc2N)cc(OC)c1O 16.4%
CCCc1nn2c(=O)cc(O)nc2s1 3.77%
CCCNc1nc(C)c(C(C)=O)cc1C#N 29.1%
Cc1nn(C)c(Oc2cccc(C(F)(F)F)c2)c1C#N 1.09%
CNc1nc(C)c(C(=O)c2ccc(Cl)cc2)s1 -4.16%
CCC(NC(=O)c1ccccc1NC(=O)c1ccc(C)cc1)C(=O)O (stereo not drawn) 2.64%
CC(=O)c1ccc2c(c1)CCN2 9.69%
Cc1ccc2c(c1)C(c1ccccc1)N(C(=O)C(C)C)CC(=O)N2 (stereo not drawn) 1.62%
CC(=O)c1ccc(N2CCC(C(=O)O)CC2)cc1 6.29%
Cc1ccc2c(c1)C(c1ccc(F)cc1)N(C(=O)C1CC1)CC(=O)N2 (stereo not drawn) -2.57%
COC(=O)c1cc(=O)nc2scc(C)n12 5.72%
C=C1[C@@H](C)C2[C@H](Cc3ccccc3)NC(=O)[C@]23OC(=O)CC[C@H](O)CCC[C@H](C)C/C=C/[C@H]3[C@@H]1O (stereo partly drawn) 6.17%
CC(C)COP(=O)(OCC(C)C)C(O)c1ccc(N(C)C)cc1 (stereo not drawn) 12.4%
CC(C)OP(=O)(c1ccc(N(C)C)cc1)C(O)c1ccc(N(C)C)cc1 (stereo not drawn) -8.7%
O=C(O)c1ccc2c(c1)C(=O)N(c1cccc(S(=O)(=O)Nc3cccc(C(F)(F)F)c3)c1)C2=O 25.9%
CCOC(=O)C1=C(C)N=C2SC(C(=O)OC)=CC(=O)N2C1c1cccc(OC)c1 (stereo not drawn) 0.81%
CCOC(=O)C1=C(C)N=C2SC(C(=O)OC)=CC(=O)N2C1c1ccc(OC)cc1 (stereo not drawn) 7.8%
N#Cc1ccc(N2CCCNCC2)nc1 -3.01%
COc1ccc2oc(C(=O)N3CCCc4ccccc43)c(C)c2c1 0.82%
CC1CCC(NC(=O)C2CCN(c3nc4ccccc4s3)CC2)CC1 (stereo not drawn) 7.57%
CC1CCCCN1Cc1ccc(N)cc1 (stereo not drawn) -2.03%
CN(C)c1ccc(CN2CCCCCC2)cc1 8.55%
COc1ccc(C2NC(Cc3ccccc3)(C(=O)O)C3C(=O)N(c4ccccc4OC)C(=O)C23)cc1 (stereo not drawn) -0.26%
CCOC(=O)c1cnc2nc(SC)nn2c1N 4.24%
C=CCn1c(N2CCOCC2)nc2c1c(=O)[nH]c(=O)n2C 1.7%
COCCn1c(Sc2nc(C)cs2)nc2c1c(=O)[nH]c(=O)n2C -3.29%
C=CCn1c(N2CCCC2)nc2c1c(=O)[nH]c(=O)n2C -1.68%
C=CCn1c(Sc2nnc(C)s2)nc2c1c(=O)[nH]c(=O)n2C 3.94%
CC(=O)Nc1ccc(NC(=S)NC(=O)C2CC2)cc1 0.52%
CC(=O)Nc1ccc(NC(=O)CN2CCN(c3ccccn3)CC2)cc1 -2.22%
Cn1nc(C(=O)Nc2ccccc2N2CCCC2)c2ccccc2c1=O 1.83%
CCCOc1ccc(/C=c2\sc3ncnn3c2=O)cc1 3.82%
Cc1ccc(/C=c2\sc3nc(-c4cccnc4)nn3c2=O)cc1 8.43%
CCCOc1ccc(/C=c2\sc3nc(-c4ccco4)nn3c2=O)cc1OCC 8.17%
COc1ccccc1/C=c1\sc2nc(-c3ccco3)nn2c1=O 31.4%
COc1cccc(/C=c2\sc3nc(-c4cccs4)nn3c2=O)c1OC 21.5%
COc1ccccc1/C=C/C=c1\sc2nc(=O)c(Cc3ccccc3)nn2c1=O 26.2%
O=c1nc2s/c(=C\c3ccco3)c(=O)n2nc1Cc1ccc(F)cc1 23.6% and -1.42%
COc1ccc(OC)c(/C=c2\sc3nc(-c4cccs4)nn3c2=O)c1 10.3%
